Assay results from PubChem BioAssay (EPA / NIEHS).
Several values for one entry are separate records, joined by “and”; a condition that tells them apart may be missing. Equal entries are not always repeated. Where a structure was tested more than once in an assay, its records may differ in their call. Activity calls are given as the source filed them. Rule for the calls: active = hit-call score of the fitted dose curve at least 0.9, where 1 is the maximum; inactive = score below 0.9.

Read-out: Vascular cell adhesion molecule 1 (VCAM1), VCAM1 (gene 7412)
Assay: BSK_hDFCGF_VCAM1: BioMAP Diversity Plus: hDFCGF Assay for Vascular cell adhesion molecule 1 (VCAM1) Biomarker Activity (AID 2283065)
Conditions: primary human foreskin fibroblasts; actives raise or lower the signal
Protocol: BSK_hDFCGF is a cell-based, multiplexed-readout assay that uses foreskin fibroblast, a human skin primary cell, with measurements taken at 24 hours after chemical dosing in a 96-well plate.BSK_hDFCGF_VCAM1 is an assay component measured in the BSK_hDFCGF assay. It measures VCAM-1 antibody related to regulation of gene expression using ELISA technology.Data from the assay component BSK_hDFCGF_VCAM1 was analyzed into 1 assay endpoint. This assay endpoint, BSK_hDFCGF_VCAM1, was analyzed with bidirectional fitting relative to DMSO as the negative control and baseline of activity. Using a type of binding reporter, gain or loss-of-signal activity can be used to understand changes in the signaling as they relate to the gene VCAM1. Furthermore, this assay endpoint can be referred to as a primary readout, because this assay has produced multiple assay endpoints where this one serves a signaling function. To generalize the intended target to other relatable targets, this assay endpoint is annotated to the cell adhesion molecules intended target family, where the subfamily is Immunoglobulin CAM.
The levels of cell surface (or secreted, indicated by the prefix "s") biomarker endpoints were measured by ELISA. Overt cytotoxicity to cells in confluent adherent cultures (all systems other than the BT system) was assessed by measuring total protein levels using sulforhodamine B (SRB) staining in parallel cultures at the time of biomarker measurements, indicated as SRB endpoints. For proliferation assays for adherent cell types, individual cell types are cultured at sub-confluence and relative cell numbers quantified by SRB staining at time points optimized for each system (48 h: 3C and CASM3C systems; 72 h: BT and HDF3CGF systems; 96 h: SAg system). SRB was performed by staining cells with 0.1% SRB after fixation with 10% TCA and reading wells at 560 nm.Viability and proliferation of PBMC (T cells) was quantified by Alamar Blue reduction for the SAg and BT systems. For PBMC viability (referred to as PBMC Cytotoxicity within the assay endpoint names), cells were plated (75,000/well in a 96-well plate) and then chemical samples added for 1 h before addition of activators, SEB and TSST-1 (20 ng/mL final concentration each). Cells were incubated for 90 h. Then, Alamar Blue (20 uL/well) (Invitrogen, Cat DAL1100) was added for 6 h, and the plates were read with a fluorescence microplate reader at 546/580 nm (excitation/emission). For PBMC proliferation, cells were plated and activated as above but incubated for only 16 h prior to addition of Alamar Blue. Plates were read after 6 h.

Question: With `Cn1cnc([N+](=O)[O-])c1Sc1ncnc2nc[nH]c12` as the compound, how does the AC50 read?
Answer: Its AC50 is 12.6 µM (active) and 16 µM (active).

Question: And the outcome?
Answer: Its outcome is “inactive”.

Question: For `O=C(CCCCCCCCc1cccnc1)N1CCC(C=C(c2ccccc2)c2ccccc2)CC1`, which AC50 is on record?
Answer: The AC50 was 8.47 µM (active).

Question: How did the outcome turn out when `CC(=O)OC[C@H]1O[C@@](COC(C)=O)(O[C@H]2O[C@H](COC(C)=O)[C@@H](OC(C)=O)[C@H](OC(C)=O)[C@H]2OC(C)=O)[C@@H](OC(C)=O)[C@@H]1OC(C)=O` was run?
Answer: Its outcome is “inactive”.

Question: With `CC1=CC(=O)CC(C)(C)C1` as the compound, how does the outcome read?
Answer: Its outcome is “inactive”.

Question: With `COc1ccc(/C=C/S(=O)(=O)NC(=O)c2ccc(C)cc2Cl)cc1` as the compound, how does the outcome read?
Answer: The outcome was “inactive”.

Question: With `C=CC(=C)CCC=C(C)C` as the compound, how does the outcome read?
Answer: Its outcome is “inactive”.

Question: With `On1ccccc1=S` as the compound, how does the AC50 read?
Answer: Its AC50 is 0.479 µM (active).

Question: For `C1N2CN3CN1CN(C2)C3`, which outcome is on record?
Answer: Its outcome is “inactive”.

Question: Which outcome does the source give for `CCCCCCCCCCCCCCCO` here?
Answer: The outcome was “inactive”.

Question: With `COC(=O)c1ccccc1O` as the compound, how does the outcome read?
Answer: Its outcome is “inactive”.

Question: Which outcome does the source give for `O=C1CCCCCN1` here?
Answer: Its outcome is “inactive”.

Question: How did the outcome turn out when `O=C1OC(=O)C2C3C=CC(C3)C12` (stereo not given) was run?
Answer: The outcome was “inactive”.

Question: Which outcome does the source give for `Fc1ccccc1[C@@H](F)COC1CCC(Nc2ncnc3[nH]ncc23)CC1` (stereo not given in full) here?
Answer: The outcome was “inactive”.

Question: Which outcome does the source give for `CCn1nc(Cc2ccccc2)cc1C1CCN(C[C@H]2C[C@H](N(C)[C@@H](C(=O)O)C(C)C)C[C@@H]2c2cccc(F)c2)CC1` here?
Answer: Its outcome is “inactive”.

Question: For `CC[C@H]1OC(=O)[C@H](C)[C@@H](O[C@H]2C[C@@](C)(OC)[C@@H](O)[C@H](C)O2)[C@H](C)[C@@H](O[C@@H]2O[C@H](C)C[C@H](N(C)C)[C@H]2O)[C@](C)(O)C[C@@H](C)C(=O)[C@H](C)[C@@H](O)[C@]1(C)O`, which outcome is on record?
Answer: Its outcome is “inactive”.

Question: For `CC(=O)OCCC(C)C`, which outcome is on record?
Answer: The outcome was “inactive”.

Question: `COCCOc1cc2cc(C(=O)NC3CCN(C(C)C)CC3)n(CC(=O)Nc3ccc(Cl)cn3)c2cn1` was tested. Which outcome did it give?
Answer: Its outcome is “inactive”.

Question: Which AC50 does the source give for `O=C(O)c1cccc(N(Cc2cccnc2)c2ccc(OC(F)F)c(OC(F)F)c2)c1` here?
Answer: Its AC50 is 1.27 µM (active).

Question: Which outcome does the source give for `CCCN(C1CCN(C(=O)C2CCNCC2)CC1)[C@@H]1CCc2ccc(OC)cc2C1` here?
Answer: Its outcome is “inactive”.

Question: `CC(C)CCO` was tested. Which outcome did it give?
Answer: Its outcome is “inactive”.

Question: How did the outcome turn out when `C1=CCCC=CCCC=CCC1` was run?
Answer: The outcome was “inactive”.

Question: For `Cc1ccc(O)cc1`, which outcome is on record?
Answer: The outcome was “inactive”.

Question: For `CNS(=O)(=O)c1cc(C(=O)N2CCC(CCN3C4CCC3CC(n3c(C)nc5ccccc53)C4)(c3cccc(F)c3)CC2)c(Cl)cc1F` (stereo not given), which outcome is on record?
Answer: Its outcome is “inactive”.

Question: For `CCOc1cccc(-n2cc(C(=O)N3CCN(c4cc(C(=O)O)c5ccccc5c4)CC3)nc2-c2ccc(C)cc2)c1`, which AC50 is on record?
Answer: Its AC50 is 12.9 µM (active).

Question: How did the outcome turn out when `O=C(NS(=O)(=O)/C=C/c1ccccc1)c1ccc(F)cc1Cl` was run?
Answer: The outcome was “inactive”.

Question: How did the outcome turn out when `Nc1nc2ncc(CNc3ccc(C(=O)N[C@@H](CCC(=O)O)C(=O)O)cc3)nc2c(=O)[nH]1` was run?
Answer: Its outcome is “inactive”.

Question: How did the outcome turn out when `CCCC(=O)OCC` was run?
Answer: Its outcome is “inactive”.

Question: Which outcome does the source give for `NC(=O)NO` here?
Answer: Its outcome is “inactive”.

Question: Which outcome does the source give for `Cc1ccc(C)c(O)c1` here?
Answer: Its outcome is “inactive”.

Question: Which AC50 does the source give for `O=c1n(CC2CO2)c(=O)n(CC2CO2)c(=O)n1CC1CO1` (stereo not given) here?
Answer: The AC50 was 11.6 µM (active).

Question: `O=C(O)c1cccc(Oc2ccccc2)c1` was tested. Which outcome did it give?
Answer: Its outcome is “inactive”.

Question: `Nc1ccc(Nc2ccccc2)cc1` was tested. Which AC50 did it give?
Answer: Its AC50 is 5.54 µM (active).

Question: How did the outcome turn out when `Nc1cccc(N)c1` was run?
Answer: The outcome was “inactive”.

Question: How did the outcome turn out when `CC(C)(O)c1coc(S(=O)(=O)NC(=O)Nc2c3c(cc4c2CCC4)CCC3)c1` was run?
Answer: The outcome was “inactive”.

Question: For `O=C(O)c1cc(N=Nc2ccc(S(=O)(=O)Nc3ccccn3)cc2)ccc1O`, which outcome is on record?
Answer: The outcome was “inactive”.

Question: With `CC(C)=CCC/C(C)=C/CO` as the compound, how does the outcome read?
Answer: Its outcome is “inactive”.

Question: `CN(C)c1ccc(Cc2ccc(N(C)C)cc2)cc1` was tested. Which outcome did it give?
Answer: The outcome was “inactive”.

Question: For `O=c1[nH]c2ccc(S(=O)CCN3CCC(Cc4ccc(F)cc4)CC3)cc2o1` (stereo not given), which outcome is on record?
Answer: Its outcome is “inactive”.

Question: `COc1ccc(-n2nc(C(F)F)cc2-c2ccc(S(C)=O)cc2)cc1` (stereo not given) was tested. Which outcome did it give?
Answer: Its outcome is “inactive”.
